From PubChem BioAssay (NCI)
Compounds without any hit were thinned out: in the full panel of roughly 83,000, 20% have a hit.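 Step 1: grow cells in 96-well plates. Step 2: add test compound at a single concentration. Step 3: incubate 48 h. Step 4: record percent growth.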 Unmarked numbers belong to inactive results. Calls of active or inactive are those of the source. How the source made its calls: active means growth percent below 10; inactive means the rest.

The compounds below were run on NCI-H226 lung (assay: NCI-60 one-dose screen, 48 h (100 = growth as untreated, 0 = no growth, -100 = all killed)). Conditions: 10 µM unless noted.
`CS(=O)(=O)c1ccc(/C(=N/NC(N)=S)c2ccc(F)cc2)cc1` was tested, and the growth was 107%.
`CC1(C)CC[C@]2(CO)CC[C@]3(C)C(=CC[C@@H]4[C@@]5(C)CCNCC(C)(C)[C@@H]5CC[C@]43C)[C@@H]2C1` gave a growth of 106%.
With `C=C(CNCCc1ccc(O)cc1)[C@@H]1CC[C@]2(CO)CC[C@]3(C)[C@H](CC[C@@H]4[C@@]5(C)CCC(N)C(C)(C)[C@@H]5CC[C@]43C)[C@@H]12` (stereo partly drawn) the growth was 87.6%.
For `C(=N\Nc1nnc2n1N=C(c1ccccc1)CS2)/c1ccc(OCc2ccccc2)cc1`, the growth was 88.9%.
In the case of `O=C(/C=C\c1ccc(O)c(O)c1)c1ccccc1O`, the growth is reported as 71.4%.
Compound `COc1ccc(/C=C2/CCc3cc4ccc(OC)cc4[o+]c32)c(O)c1` has a growth of 81.5%.
`Cc1ccc(-c2nnc(SCc3nc(N)nc(Nc4ccccc4F)n3)n2-c2ccccc2)cc1` gave a growth of 80.4%.
Compound `O=C(Nc1cccc(Cl)c1)Oc1c(Cl)c(Cl)c(Cl)c(Cl)c1Cl` has a growth of 83.8%.
`COc1ccc(-c2csc(NC(=O)CSc3nc(C)cc(=O)[nH]3)n2)cc1` was tested, and the growth was 111%.
For `Cc1c(C)c2c(c(C)c1OC(=O)CCC(=O)[O-])CCC(C)(CCCCCCCCCCC[P+](c1ccccc1)(c1ccccc1)c1ccccc1)O2` (stereo not drawn), the growth was -6.94% (active).
With `CCN(CC)CCCNC(=O)c1c2c(n3ccccc13)C(=O)c1ncccc1C2=O` the growth was -34.9% (active).
`O=C(/C=C/c1ccc([N+](=O)[O-])cc1)c1cccc(Nc2nc(Nc3ccccc3)nc(Nc3ccccc3)n2)c1` showed a growth of 82.6%.
In the case of `CN1CC(c2ccccc2)C(C(=O)c2ccc(Br)cc2)C12C(=O)Nc1ccccc12` (stereo not drawn), the growth is reported as 90.5%.
`COCCNC(=O)Cc1cc(-c2ccc(Cl)cc2)n(-c2ccccc2)c1C` gave a growth of 89.8%.
`CNc1nc2ncc(-c3c(C)noc3C)cc2n1Cc1ccccc1` was tested, and the growth was 56.6%.
In the case of `CC1(C)CC[C@]2(CO)CC[C@]3(C)[C@H](CC[C@@H]4[C@@]5(C)CC[C@H](O)C(C)(C)[C@@H]5CC[C@]43C)[C@H]2[C@H]1O`, the growth is reported as 79.1%.
`COC(=O)[C@@H](Cc1c[nH]c2ccccc12)NC[C@@H](O)CN1C(=O)/C(=C\c2cc(OC)c(OC)c(OC)c2)c2ccccc21` was tested, and the growth was 58.5%.
With `CCc1ccc(Cc2cnc(NC(=O)c3cc(C)oc3C)s2)cc1` the growth was 66.3%.
With `CN1CCN(CC(=O)N(C)c2ccc(N=C(c3ccccc3)c3c(O)[nH]c4ccc([N+](=O)[O-])cc34)cc2)CC1` the growth was 61.9%.
In the case of `COc1cc2c(c(OC)c1OC)CCC(c1cccc(NC(=O)c3cccc(Cl)c3)c1)O2` (stereo not drawn), the growth is reported as 79.8%.
For `O=C1C2C(c3cccs3)C=C(c3ccc(Cl)cc3)N2C(=S)N1c1ccccc1` (stereo not drawn), the growth was 86.8%.
`CCN1CCN(c2cc(C(=O)Nc3cccc(Nc4ccc5c(OC)cccc5n4)c3)cc(C(F)(F)F)c2)CC1` gave a growth of 45.1%.
For `CCCNNC(=O)c1ccc(CNC(=O)/C=C/c2ccccc2)cc1`, the growth was 73.4% [2.5 µM].
`CC(=O)Oc1ccccc1C(=O)N(Cc1ccc2c(Cl)cc(Cl)c(O)c2n1)c1ccccc1` showed a growth of 66.4%.
Compound `CN(C)c1ccc(/C=N/NC(=O)CSc2nc3sc4c(c3c(=O)n2-c2ccccc2)CCCCC4)cc1` has a growth of 96.5%.
`N#Cc1nn(-c2ccccn2)c(N)c1C#N` was tested, and the growth was 106%.
For `CC(Cc1cccc2ccccc12)C(N)=O` (stereo not drawn), the growth was 100%.
Compound `Cc1nc2ccccc2c(/C=C/c2ccc(Br)cc2)c1C(=O)/C=C/c1ccccc1` has a growth of 25.1%.
`c1ccc2[nH]c(-c3ccc(-c4nccc5c4[nH]c4ccccc45)cc3)nc2c1` was tested, and the growth was 77.4%.
Work on `Cc1[nH]c(C(=O)Nc2ccc(C(N)=O)cc2OC(C)C)c(Cl)c1Cl` yielded a growth of 107%.
`C/C=C(/C)C(=O)O[C@@H]1CC(C)(C)CC2C34OC(=O)[C@@]21CC[C@@]3(C)[C@]1(C)CCC2C(C)(C)C(=O)CC[C@]2(C)C1C[C@@H]4O` (stereo partly drawn) showed a growth of 58.6%.
`C=C(C[n+]1ccccc1)[C@@H]1CC[C@]2(C(=O)OC)CC[C@]3(C)[C@H](CC[C@@H]4[C@@]5(C)CCC(=O)C(C)(C)[C@@H]5CC[C@]43C)[C@@H]12` showed a growth of 90.3%.
`COC(=O)c1c(C(=O)OC)c2ccc3c4ncccc4ccc3n2c1C(=O)c1ccc(C)cc1` showed a growth of 96.6%.
